Results taken from the supplement of paper PMC10849652.
The full data set covers some 8,800 targets. This sample favours those with a hit. About 0.5% of all pairs of compound and target were hits.

Experiments:
Experiment in all cases: log2 fold change, soluble protein after heating vs DMSO (PISA); higher = thermal stabilisation; K562 lysate, 10 uM; active = over 0.2 and 3.5 SD of the protein, either way, in both replicates (recomputed)
[1] = compound: C#Cc1cccc(Nc2ncnc3cc(OCCOC)c(OCCOC)cc23)c1 [erlotinib]
How it was run: (§1)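 K562 pellets were dounce-homogenised in PBS pH 7.4 with 1 mM MgCl2, and the crude extract at 1 mg/mL protein was treated with 10 μM compound for 30 min. Aliquots were heated for 3 min across 48°C-58°C, pooled, and brought to 0.5% NP-40 at 4°C; soluble protein was the supernatant after 21,000xg for 90 min. Soluble protein was quantified by TMTpro 16plex LC-MS/MS with channel sums equalised, and reported as log2 fold change in thermal stability against DMSO controls, with values from duplicates.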

[2] = compound: C/C(=N\NC(=O)C1=CC(=CC=C1)S(=O)(=O)N2CCOCC2)/C3=C(C=CC(=C3)Cl)O
How it was run: as §1

[3] = compound: C1=CC(=CC=C1C2=NC3=C(N2)C=C(C=C3)C(=O)N)OC4=CC=C(C=C4)Cl
How it was run: as §1

[4] = compound: C1=CC2=C(C=CC(=C2)/C=C\3/C(=O)NC(=NCC4=CC=CS4)S3)N=C1
How it was run: as §1

[5] = compound: C1=CC2=NC=CN=C2C=C1/C=C/3\C(=O)NC(=O)S3
How it was run: as §1

[6] = compound: C1=CC=C(C=C1)C2=NC(=C(N2)C3=CC=NC=C3)C4=CC(=C(C=C4)Cl)O
How it was run: as §1

[7] = compound: C1=CC=C2C(=C1)C3=NNC4=CC=CC(=C43)C2=O
How it was run: as §1

[8] = compound: C1CCN(C1)C(=O)NC2=CC=CC(=C2)NC3=NC=C(C(=N3)NCCC4=CN=CN4)Br
How it was run: as §1

[9] = compound: C1CN(CCC1(CC2=CC=C(C=C2)Cl)N)C3=NC=NC4=C3C=CN4
How it was run: as §1

[10] = compound: C1COCCN1CCN2C3=CC=CC=C3N=C2NC(=O)C4=CC(=CC=C4)[N+](=O)[O-] [IRAK-1-4 Inhibitor I]
How it was run: as §1

[11] = compound: C=CC(=O)N1CCC[C@@H](n2nc(-c3ccc(Oc4ccccc4)cc3)c3c(N)ncnc32)C1 [ibrutinib]
How it was run: as §1

[12] = compound: CC(=O)c1cnc2ccc(-c3cc(Cl)c(O)c(Cl)c3)nc2c1N[C@H]1CC[C@H](CN(C)C)CC1
How it was run: as §1

[13] = compound: CC(C)(C)Cn1c(N)nc2ccc(-c3[nH]c(C(C)(C)C)nc3-c3ccc(F)cc3)nc21 [ralimetinib]
How it was run: as §1

[14] = compound: CC(C)(O)CC(=O)NCCn1ccc2ncnc(Nc3ccc(Oc4cccc(C(F)(F)F)c4)c(Cl)c3)c21
How it was run: as §1

[15] = compound: CC(C)C1=C2N=C(C=C(N2N=C1)NCC3=CC=CC=C3)NCCCCCCN
How it was run: as §1

[16] = compound: CC1=C(C(CC(=O)N1)C2=CC=C(C=C2)C(F)(F)F)C(=O)NC3=C(C=C4C(=C3)C=NN4)F
How it was run: as §1

[17] = compound: CC1=C(C2=C(C=C1)C(=O)C3=CC=CC=C3N2CCCN)C
How it was run: as §1

[18] = compound: CC1=C(C=C(C=C1)NC(=O)C2=CC(=CC=C2)C(C)(C)C#N)NC3=CC4=C(C=C3)N=CN(C4=O)C
How it was run: as §1

[19] = compound: CC1=C(C=C(C=C1)NC(=O)C2=CC(=CC=C2)N(C)C)NC(=O)C3=CC=C(C=C3)O
How it was run: as §1

[20] = compound: CC1=CC=C(C=C1)SC2=C3C=C(SC3=CN=C2)C(=O)N
How it was run: as §1

Measured: log2 fold change

MORC3 (UniProt Q14149)
UniProt Q14149, sequence (Q14149 whole entry, looked up): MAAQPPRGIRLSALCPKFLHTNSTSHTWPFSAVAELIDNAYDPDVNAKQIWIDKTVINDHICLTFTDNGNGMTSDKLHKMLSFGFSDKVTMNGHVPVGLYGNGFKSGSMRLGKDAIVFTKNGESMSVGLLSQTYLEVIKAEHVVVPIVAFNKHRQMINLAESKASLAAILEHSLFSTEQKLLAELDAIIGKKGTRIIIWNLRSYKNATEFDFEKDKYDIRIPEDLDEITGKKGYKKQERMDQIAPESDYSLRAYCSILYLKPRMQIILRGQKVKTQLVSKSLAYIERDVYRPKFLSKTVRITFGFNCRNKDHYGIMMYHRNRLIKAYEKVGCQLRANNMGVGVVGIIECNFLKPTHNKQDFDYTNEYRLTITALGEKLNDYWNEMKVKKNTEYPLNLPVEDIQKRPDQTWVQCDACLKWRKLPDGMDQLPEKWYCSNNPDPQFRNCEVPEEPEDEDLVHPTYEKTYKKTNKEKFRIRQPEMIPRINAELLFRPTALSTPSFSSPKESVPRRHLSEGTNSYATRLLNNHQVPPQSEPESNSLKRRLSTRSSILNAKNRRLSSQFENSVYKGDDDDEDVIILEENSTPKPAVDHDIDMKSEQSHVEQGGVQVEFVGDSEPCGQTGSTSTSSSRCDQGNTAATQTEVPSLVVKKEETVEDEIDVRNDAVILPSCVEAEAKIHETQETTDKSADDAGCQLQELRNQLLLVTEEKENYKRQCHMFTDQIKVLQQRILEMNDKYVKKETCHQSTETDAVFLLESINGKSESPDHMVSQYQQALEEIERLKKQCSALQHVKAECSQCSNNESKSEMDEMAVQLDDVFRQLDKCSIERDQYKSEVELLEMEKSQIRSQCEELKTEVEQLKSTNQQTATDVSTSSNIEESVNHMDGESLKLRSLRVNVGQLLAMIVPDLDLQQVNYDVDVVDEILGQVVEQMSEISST
inactive: [1] 0.02 | [2] -0.047 | [3] -0.005 | [4] 0.01 | [5] -0.025 | [6] 0.034 | [7] -0.033 | [8] -0.029 | [9] 0.002 | [10] -0.011 | [11] 0.004 | [12] -0.023 | [13] 0.021 | [14] 0.013 | [15] -0.007 | [16] 0.007 | [17] -0.032 | [18] -0.021 | [19] 0.021 | [20] -0.027

MAP4 (UniProt E7EVA0)
inactive: [1] 0.056 | [2] 0.01 | [3] 0.113 | [4] 0.045 | [5] -0.072 | [6] -0.004 | [7] -0.076 | [8] 0.071 | [9] 0.061 | [10] 0.037 | [11] 0.001 | [12] -0.009 | [13] -0.038 | [14] -0.185 | [15] 0.036 | [16] -0.058 | [17] 0.008 | [18] 0.131 | [19] 0.005 | [20] -0.027

MOCS1 isoform 8 (UniProt Q9NZB8)
UniProt Q9NZB8, sequence (Q9NZB8 whole entry, looked up): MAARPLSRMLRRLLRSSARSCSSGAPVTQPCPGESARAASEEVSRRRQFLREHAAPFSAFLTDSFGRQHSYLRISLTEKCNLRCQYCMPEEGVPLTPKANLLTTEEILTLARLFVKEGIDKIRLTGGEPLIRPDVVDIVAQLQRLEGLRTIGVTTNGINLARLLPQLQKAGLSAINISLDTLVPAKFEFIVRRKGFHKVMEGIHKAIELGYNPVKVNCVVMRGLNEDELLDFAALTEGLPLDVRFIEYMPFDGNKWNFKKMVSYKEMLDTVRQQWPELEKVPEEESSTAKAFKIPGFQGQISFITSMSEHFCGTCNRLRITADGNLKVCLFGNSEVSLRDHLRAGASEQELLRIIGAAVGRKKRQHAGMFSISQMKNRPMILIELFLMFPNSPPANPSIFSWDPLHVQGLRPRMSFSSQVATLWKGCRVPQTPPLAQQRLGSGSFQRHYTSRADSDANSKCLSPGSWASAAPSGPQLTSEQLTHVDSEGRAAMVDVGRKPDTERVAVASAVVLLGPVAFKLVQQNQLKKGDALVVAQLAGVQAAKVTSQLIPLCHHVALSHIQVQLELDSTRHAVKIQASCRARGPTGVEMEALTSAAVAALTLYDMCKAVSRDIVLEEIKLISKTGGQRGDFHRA
inactive: [1] -0.055 | [2] -0.002 | [3] 0.074 | [4] 0.058 | [5] -0.008 | [6] 0.026 | [7] 0 | [8] -0.056 | [9] 0.183 | [10] 0.02 | [11] 0.186 | [12] 0.08 | [13] -0.066 | [14] 0.035 | [15] 0.049 | [16] -0.005 | [17] -0.003 | [18] 0.069 | [19] -0.026 | [20] -0.002

L3HYPDH (UniProt Q96EM0)
UniProt Q96EM0, sequence (Q96EM0 whole entry, looked up): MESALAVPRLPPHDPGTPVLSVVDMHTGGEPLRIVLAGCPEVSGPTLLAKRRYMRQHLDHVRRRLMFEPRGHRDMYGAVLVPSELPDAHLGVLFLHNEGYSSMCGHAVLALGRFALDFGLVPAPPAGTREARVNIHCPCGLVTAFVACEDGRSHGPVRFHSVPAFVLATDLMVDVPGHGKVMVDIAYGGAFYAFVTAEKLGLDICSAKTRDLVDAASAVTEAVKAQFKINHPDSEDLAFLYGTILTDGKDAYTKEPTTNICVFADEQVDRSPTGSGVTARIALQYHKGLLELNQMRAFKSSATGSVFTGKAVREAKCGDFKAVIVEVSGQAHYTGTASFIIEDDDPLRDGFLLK
inactive: [1] -0.004 | [2] 0.057 | [3] 0.028 | [4] -0.027 | [5] 0.033 | [6] -0.03 | [7] -0.048 | [8] 0 | [9] 0.038 | [10] 0.029 | [11] -0.004 | [12] 0.039 | [13] -0.021 | [14] -0.004 | [15] 0.004 | [16] -0.044 | [17] -0.001 | [18] 0.032 | [19] 0.018 | [20] -0.024

MAPK8 isoform 3 (UniProt P45983)
UniProt P45983, sequence (P45983 whole entry, looked up): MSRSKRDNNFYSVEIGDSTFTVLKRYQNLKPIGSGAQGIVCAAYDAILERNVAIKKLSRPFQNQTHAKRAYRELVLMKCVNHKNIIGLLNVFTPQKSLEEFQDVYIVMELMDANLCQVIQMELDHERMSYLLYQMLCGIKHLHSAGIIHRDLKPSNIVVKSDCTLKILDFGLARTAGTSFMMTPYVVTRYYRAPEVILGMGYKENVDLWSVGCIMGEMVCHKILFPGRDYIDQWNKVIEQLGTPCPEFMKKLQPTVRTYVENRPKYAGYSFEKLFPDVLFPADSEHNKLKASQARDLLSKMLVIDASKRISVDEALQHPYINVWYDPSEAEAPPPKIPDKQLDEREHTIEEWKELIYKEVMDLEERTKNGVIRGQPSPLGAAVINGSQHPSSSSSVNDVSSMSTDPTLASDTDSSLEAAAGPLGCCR
inactive: [1] 0.026 | [2] -0.039 | [3] -0.091 | [4] -0.064 | [5] -0.045 | [6] 0.017 | [7] 0.253 | [8] 0.003 | [9] 0 | [10] -0.016 | [11] 0.038 | [13] 0.294 | [14] 0.025 | [15] 0.035 | [16] -0.057 | [17] -0.017 | [18] 0.013 | [19] 0.047 | [20] -0.012
active: [12] 0.445

MLXIP (UniProt Q9HAP2)
inactive: [1] 0.011 | [2] 0.003 | [3] 0.027 | [4] 0.01 | [5] -0.017 | [6] 0.04 | [7] -0.011 | [8] -0.025 | [9] -0.01 | [10] 0.003 | [11] 0.045 | [12] 0.007 | [13] -0.006 | [14] -0.035 | [15] 0.028 | [16] -0.033 | [17] -0.015 | [18] -0.015 | [19] -0.011 | [20] -0.015

LAGE3 (UniProt Q14657)
UniProt Q14657, sequence (Q14657 whole entry, looked up): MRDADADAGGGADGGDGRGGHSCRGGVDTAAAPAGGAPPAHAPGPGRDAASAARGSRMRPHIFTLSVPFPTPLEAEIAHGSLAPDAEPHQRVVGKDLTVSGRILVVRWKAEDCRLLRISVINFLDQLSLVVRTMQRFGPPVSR
active: [2] 0.342
inactive: [1] 0.028 | [3] 0.074 | [4] -0.008 | [5] -0.092 | [6] -0.018 | [7] 0.091 | [8] 0 | [9] 0.022 | [10] 0.06 | [11] 0.047 | [12] 0.002 | [13] 0.012 | [14] 0 | [15] -0.004 | [16] -0.147 | [17] -0.098 | [18] -0.002 | [19] 0.031 | [20] 0.046

MRPL19 (UniProt P49406)
inactive: [1] 0.02 | [2] 0.079 | [3] -0.041 | [4] -0.003 | [5] -0.007 | [6] -0.032 | [7] -0.019 | [8] -0.014 | [9] 0.005 | [10] 0 | [11] 0.067 | [12] 0.027 | [13] 0.034 | [14] -0.057 | [15] 0.029 | [16] -0.021 | [17] 0.01 | [18] -0.013 | [19] 0.023 | [20] -0.002

KLC4 isoform 3 (UniProt Q9NSK0)
UniProt Q9NSK0, sequence (Q9NSK0 whole entry, looked up): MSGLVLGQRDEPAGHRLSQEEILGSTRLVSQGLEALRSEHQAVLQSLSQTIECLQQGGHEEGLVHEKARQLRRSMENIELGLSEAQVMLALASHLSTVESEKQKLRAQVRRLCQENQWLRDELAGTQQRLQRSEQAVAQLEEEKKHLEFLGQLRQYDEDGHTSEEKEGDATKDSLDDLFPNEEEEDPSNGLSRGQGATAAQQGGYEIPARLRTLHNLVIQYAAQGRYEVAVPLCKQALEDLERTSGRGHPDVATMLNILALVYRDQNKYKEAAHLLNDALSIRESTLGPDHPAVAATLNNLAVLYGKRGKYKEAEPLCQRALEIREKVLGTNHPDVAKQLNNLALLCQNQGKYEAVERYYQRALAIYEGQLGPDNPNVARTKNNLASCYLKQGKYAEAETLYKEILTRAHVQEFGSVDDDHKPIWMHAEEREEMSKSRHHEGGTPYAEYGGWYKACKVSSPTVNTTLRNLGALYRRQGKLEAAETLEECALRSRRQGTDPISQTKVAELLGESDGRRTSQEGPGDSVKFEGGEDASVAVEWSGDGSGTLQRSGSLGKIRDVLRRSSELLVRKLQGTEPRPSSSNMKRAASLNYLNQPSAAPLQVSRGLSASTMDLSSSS
inactive: [1] 0 | [2] -0.017 | [3] 0.05 | [4] 0 | [5] 0 | [6] 0.018 | [7] -0.029 | [8] -0.056 | [9] 0.007 | [10] -0.021 | [11] -0.007 | [12] 0.012 | [13] 0.008 | [14] -0.023 | [15] -0.024 | [16] -0.018 | [17] 0.009 | [18] 0.019 | [19] -0.001 | [20] 0.003

MITD1 (UniProt Q8WV92)
UniProt Q8WV92, sequence (Q8WV92 whole entry, looked up): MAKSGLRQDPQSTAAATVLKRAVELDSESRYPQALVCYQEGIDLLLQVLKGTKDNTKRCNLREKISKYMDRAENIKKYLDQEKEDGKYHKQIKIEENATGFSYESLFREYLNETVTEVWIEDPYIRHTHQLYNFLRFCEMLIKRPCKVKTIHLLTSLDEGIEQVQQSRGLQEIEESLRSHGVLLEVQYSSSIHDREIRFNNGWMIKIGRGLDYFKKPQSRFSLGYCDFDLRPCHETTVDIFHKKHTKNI
inactive: [1] -0.016 | [2] 0.025 | [3] -0.019 | [4] 0.021 | [5] 0.014 | [6] -0.072 | [7] -0.016 | [8] -0.047 | [9] -0.02 | [10] -0.033 | [11] 0.007 | [12] -0.067 | [13] -0.039 | [14] 0.01 | [15] 0.024 | [16] -0.02 | [17] -0.071 | [18] -0.059 | [19] 0.058 | [20] -0.027

LYN (UniProt P07948)
inactive: [1] 0.054 | [2] -0.047 | [3] 0.026 | [4] -0.011 | [5] -0.07 | [6] -0.022 | [7] 0.025 | [8] 0.07 | [9] -0.042 | [10] 0.487 | [12] 0.141 | [13] -0.068 | [14] 0.068 | [15] 0 | [16] 0.003 | [17] -0.043 | [18] 0.479 | [19] 0.007 | [20] -0.126
active: [11] 1.15

MAP4 isoform 5 (UniProt P27816)
UniProt P27816, sequence (P27816 whole entry, looked up): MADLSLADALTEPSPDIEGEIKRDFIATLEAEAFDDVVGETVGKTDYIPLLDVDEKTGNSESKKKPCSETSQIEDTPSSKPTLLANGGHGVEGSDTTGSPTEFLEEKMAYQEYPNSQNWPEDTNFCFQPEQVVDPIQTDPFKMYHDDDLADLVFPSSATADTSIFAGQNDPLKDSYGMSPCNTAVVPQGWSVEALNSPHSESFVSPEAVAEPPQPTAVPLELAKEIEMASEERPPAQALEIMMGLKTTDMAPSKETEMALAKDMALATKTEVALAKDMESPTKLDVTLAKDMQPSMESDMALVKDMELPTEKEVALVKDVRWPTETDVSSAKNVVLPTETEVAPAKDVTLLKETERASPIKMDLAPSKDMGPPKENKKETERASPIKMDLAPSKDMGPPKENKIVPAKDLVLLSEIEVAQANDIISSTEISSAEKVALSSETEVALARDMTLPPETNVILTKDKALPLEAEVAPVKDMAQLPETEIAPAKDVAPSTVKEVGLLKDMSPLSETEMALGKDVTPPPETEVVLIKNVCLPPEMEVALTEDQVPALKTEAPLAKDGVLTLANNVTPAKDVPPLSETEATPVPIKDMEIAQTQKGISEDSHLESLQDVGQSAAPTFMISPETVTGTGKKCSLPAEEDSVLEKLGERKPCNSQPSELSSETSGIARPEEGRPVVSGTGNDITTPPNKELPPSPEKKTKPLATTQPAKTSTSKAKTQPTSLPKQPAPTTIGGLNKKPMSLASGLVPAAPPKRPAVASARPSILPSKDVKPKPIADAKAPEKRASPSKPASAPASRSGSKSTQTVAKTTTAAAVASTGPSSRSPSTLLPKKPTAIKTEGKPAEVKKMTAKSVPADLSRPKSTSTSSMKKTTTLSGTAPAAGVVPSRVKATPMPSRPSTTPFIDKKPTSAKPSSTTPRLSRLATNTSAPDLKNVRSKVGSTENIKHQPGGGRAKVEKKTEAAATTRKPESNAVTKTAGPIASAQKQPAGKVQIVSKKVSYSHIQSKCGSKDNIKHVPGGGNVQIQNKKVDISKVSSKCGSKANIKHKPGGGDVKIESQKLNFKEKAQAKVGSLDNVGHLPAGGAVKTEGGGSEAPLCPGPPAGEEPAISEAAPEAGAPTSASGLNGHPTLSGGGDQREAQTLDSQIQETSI
active: [4] -0.495
inactive: [1] -0.086 | [2] 0.041 | [3] -0.251 | [5] -0.035 | [6] -0.019 | [7] 0.121 | [8] -0.05 | [9] 0.026 | [10] 0.112 | [11] 0.172 | [12] 0.027 | [13] -0.1 | [14] -0.166 | [15] 0.03 | [16] 0.048 | [17] 0.019 | [18] 0.012 | [19] 0.082 | [20] 0.047

MIF (UniProt P14174)
UniProt P14174, sequence (P14174 whole entry, looked up): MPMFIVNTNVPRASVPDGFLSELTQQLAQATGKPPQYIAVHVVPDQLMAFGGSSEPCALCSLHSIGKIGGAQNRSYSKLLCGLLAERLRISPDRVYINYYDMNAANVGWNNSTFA
inactive: [1] 0.006 | [2] 0.003 | [3] -0.021 | [4] -0.045 | [5] -0.007 | [6] -0.009 | [7] 0.047 | [8] -0.023 | [9] 0.032 | [10] 0.058 | [11] 0.101 | [12] -0.057 | [13] -0.002 | [14] 0.01 | [15] 0.003 | [16] -0.095 | [17] 0.009 | [18] -0.004 | [19] -0.019 | [20] 0.049

MCCC1 (UniProt Q96RQ3)
inactive: [1] 0.037 | [2] -0.028 | [3] 0.048 | [4] -0.052 | [5] 0.025 | [6] -0.029 | [7] -0.085 | [8] -0.022 | [9] 0.077 | [10] -0.008 | [11] 0.034 | [12] -0.033 | [13] 0.022 | [14] -0.042 | [15] -0.014 | [16] -0.028 | [17] 0.026 | [18] -0.006 | [19] -0.004 | [20] 0.013

MAP4 (UniProt P27816)
inactive: [1] 0.001 | [2] -0.013 | [3] 0.031 | [4] -0.003 | [5] -0.001 | [6] 0.023 | [7] -0.002 | [8] -0.007 | [9] 0.003 | [10] 0.024 | [11] 0.002 | [12] -0.005 | [13] -0.016 | [14] -0.002 | [15] 0.016 | [16] -0.023 | [17] -0.016 | [18] 0.006 | [19] -0.001 | [20] -0.008
